The entries come from a sample that favours hits as a whole.
AMA1-RON2 inh: AMA1-RON2 (P. falciparum) interaction inhibition; AlphaScreen AMA1-biotinylated RON2 peptide binding; Potency, µM (doses to about 58.2 µM), usual class: inhibitors; actives 0.2% (n = 360,000); active = well fitted inhibition curve with a large enough effect; inconclusive = small, poorly fitted or top-dose-only effect; inactive = no such curve, though single readings can be large or run the other way; also: nearly all actives have a fitted effect of over 45% in size
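AMA1 (3D7) with his tag at 25 nM final met compounds first, then biotinylated RON2 peptide at 25 nM; detection used donor plus acceptor beads, 10 µg/mL apiece, read by AlphaScreen after 30 min at room temperature.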
Cycloheximide cs: affects cycloheximide protein synthesis inhibition readout, counter-screen; max response, %; AID 2314; cell reporter, cycloheximide protein synthesis inhibition counterscreen; actives 12% (n = 300,000); in the data active = max response mostly above about 13%, no sharp cut-off; inactive = mostly below about 14%; also: read at 38.3 µM for the half of the compounds with a filed dose
Lassa entry inh: inhibitors of Lassa virus binding or cell entry. Lassa virus pseudotype entry inhibition, cell reporter. Potency, µM (top dose mostly 37.9 µM), actives largely listed as inhibitors. actives 1.2% (n = 300,000). AID 540256; calls by dose curve; tested in HEK293 cells; also: nearly all actives have a fitted effect of over 50% in size
MARV entry inh: Marburg virus entry inhibition | Marburg virus pseudotyped entry inhibition, cell reporter | Potency, µM (series often up to 37.8 µM), most hits filed as inhibitors | actives 1.8% (n = 300,000) | AID 540276; calls by dose curve; tested in HEK293 cells
Shiga toxin inh: Shiga toxin inhibition; inhibition, % at 38.7 µM; Vero cells, Shiga toxin protein synthesis inhibition reporter; actives 9.2% (n = 290,000); in the data active = inhibition mostly above about 28%, no sharp cut-off; inactive = mostly below about 43%
Numbers stand for hits; i = inactive; ? = inconclusive; nt = no result given; ! = not confirmed by another sample; [ ] = remark or other dose.

SMILES	AMA1-RON2 inh	Cycloheximide cs	Lassa entry inh	MARV entry inh	Shiga toxin inh
CC(C)c1ccc(NC(=O)Nc2nc(C(N)COCc3ccccc3)cs2)cc1 (stereo not given)	i	nt	nt	nt	nt
O=C(O)CCCCCC[C@@H]1C(=O)NC(=O)N1CC[C@@H](O)C1CCCCC1	nt	nt	nt	i	nt
O=C(OCc1cncs1)c1cccs1	i	i	i	i	i
COC(=O)c1ccc(NC(=O)CN(c2cccc(C(F)(F)F)c2)S(C)(=O)=O)cc1	nt	nt	i	i	nt
CCN1C(=O)c2ccccc2S(=O)c2ccc(C(=O)N3CCN(c4ccc(F)cc4)CC3)cc21 (stereo not given)	nt	nt	i	i	nt
CC(C)(C)NC(=O)CSc1ncnc2c1nnn2Cc1ccccc1Cl	i	i	18µM	?	i
CSc1nc(-c2ccco2)nn1C(=O)c1ccc(C)cc1	i	i	?	i	i
O=C(NCC1CCCO1)c1cc2ccccc2[nH]1 (stereo not given)	i	15	?	i	121
Cn1c(-c2cc(Br)ccc2O)n[nH]c1=S	i	i	?	i	i
CC[C@@]1(C)Cc2c(sc3c2c(=O)n(C)c2nnc(SCc4ccc5c(c4)OCO5)n32)CO1	nt	nt	nt	i	nt
Cc1ccc(Nc2nc(COC(=O)C3CC3)cs2)cc1	i	52	i	i	75
CCOc1cc(/C=C2\COc3ccccc3C2=O)cc(Br)c1OCC(=O)N(C)C	i	i	?	?	i
COc1ccc2c(c1)nc(NCCCO)n2Cc1ccccc1	i	i	i	i	i
CCN1CCN(c2cc(C)c3cc(NC(=O)c4cc(OC)c(OC)c(OC)c4)ccc3n2)CC1	nt	nt	i	nt	nt
CCOC(=O)C1C(=O)CC(C)(O)C(C(=O)OCC)C1c1ccc([N+](=O)[O-])cc1 (stereo not given)	i	i	nt	nt	i
CC(C)n1cnc2cc(NCc3ccccn3)ccc21	i	72	i	i	70
c1ccc(CN2CCOCC2)cc1	i	i	i	i	i
COc1cccc(NC(=O)C2CCCN(c3nnc(-n4c(C)ccc4C)s3)C2)c1 (stereo not given)	nt	nt	i	i	nt
Cc1cc2ccccc2n1CCNC(=O)c1cc(C(F)(F)F)cc(C(F)(F)F)c1	nt	nt	i	i	nt
O=C(O)c1ccc(N=Cc2nc(-c3ccco3)oc2O)cc1	i	i	nt	nt	i
COc1cc(OC)c(OC)cc1/C=N/Nc1nc2ccccc2[nH]1	i	i	nt	nt	i
Cc1nc2cc(NC(=O)C3COc4ccccc4O3)ccc2s1 (stereo not given)	i	60.6	i	i	54.2
O=C(COC(=O)CNC(=O)c1ccc(Cl)cc1Cl)NCc1ccco1	i	nt	?	2.82µM	nt
O=C(Cc1ccccc1)NC(=S)Nc1ccc(OC(F)F)cc1	i	17.8	i	i	38.6
CCN(CC)CCC(=O)N1C/C(=C/c2ccccc2)C(=O)/C(=C\c2ccccc2)C1	i	nt	10µM	11.2µM	nt
SMILES	AMA1-RON2 inh	Cycloheximide cs	Lassa entry inh	MARV entry inh	Shiga toxin inh
Nc1nc(N)c(N=O)c(OCC2CCCCC2)n1	i	21	?	?	41!
COc1ccc(C)cc1NS(=O)(=O)c1ccc(Cl)nc1	i	nt	nt	nt	nt
CC12C(=O)N(c3ccc(OC(=O)c4ccco4)cc3)C(=O)C1C1c3ccccc3C2c2ccccc21 (stereo not given)	i	i	i	?	i
O=C(O)CCC(=O)Nc1ccccc1C(=O)Nc1ccccc1	i	i	i	i	i
COc1ccc(NC(=O)CCSc2ccc(C)cc2)cc1S(=O)(=O)Nc1ccccc1Cl	i	i	12.6µM	?	i
O=C1c2ccccc2-c2nnc(-c3ccc(O)cc3)cc21	i	20	?	?	i
CCOC(=O)c1ccc(Oc2cc(C)nc(Cl)n2)cc1	i	i	i	i	i
COc1cc(C(CC(=O)Nc2cc(C)ccc2C)N2Cc3ccccc3C2=O)cc(OC)c1OC (stereo not given)	nt	nt	i	nt	nt
COc1ccc(C(=O)O/N=C(\C)c2cnccn2)cc1	i	i	i	i	i
CCCCn1cnc2cc(NCc3ccncc3)ccc21	i	i	i	i	i
CC(C)C(=O)Nc1nnc(-c2ccccc2)o1	i	i	nt	nt	i
O=C(CN1C(=O)S/C(=C\c2cccc(Cl)c2)C1=O)NCCCn1ccnc1	i	i	nt	nt	i
CN(C)/C=C/c1onc(-c2c(F)cccc2Cl)c1C#N	i	27.5	i	i	109.0
CCOc1ccc(NC(=S)Nc2cccc3ccccc23)cc1	i	72	i	i	89
Cc1cc(Nc2ccc(Cl)cc2)n2ncnc2n1	i	i	nt	nt	i
Nc1nnc(/C=C/c2cccc([N+](=O)[O-])c2)s1	i	41.6	nt	nt	i
Cc1ccc(C(=O)NCc2ccccc2)cc1NC(=O)c1nsc2ccccc12	nt	nt	i	nt	nt
Brc1ccccc1-c1nc(-c2ccccc2)no1	nt	55	nt	i	79
COc1ccc(C(=O)Nc2ccc(/C(C)=N/NC(=O)c3ccncc3)cc2)cc1	nt	26	nt	nt	i
O=C(CSc1ncccc1C(=O)O)Nc1ccc2c(c1)OCCO2	i	100.2	i	i	82.3
Cc1c(C(=O)OCC(=O)N2CC(C)OC(C)C2)oc2ccc(Br)cc12 (stereo not given)	i	i	i	i	i
Cc1cc(C(=O)Cn2nc(C(=O)O)c3ccccc3c2=O)c(C)n1-c1ccccc1	i	58.6	?	?	95.4
CN(Cc1cc(=O)n2ccsc2n1)c1ccccc1	i	i	i	i	i
CCOC(=O)N1CCN(C(=O)c2cc(S(=O)(=O)N3CCc4ccccc43)ccc2OC)CC1	i	nt	1.8µM	i	nt
Cc1nc(Nc2ccc(Cl)cc2)c2oc3ccccc3c2n1	i	i	i	i	i
SMILES	AMA1-RON2 inh	Cycloheximide cs	Lassa entry inh	MARV entry inh	Shiga toxin inh
CC(=O)Nc1ccc(OC(=O)N2CCCCC2)cc1	i	12	i	i	i
O=C(NCCOc1ccccc1)c1ccccc1Cl	i	43	?	?	55
Cc1ccccc1Cn1nnc(-c2ccc(C(=O)O)cc2)n1	i	i	i	?	i
CCN(C(=O)c1cnc(N2CCOCC2)c2ccccc12)c1cc(C)ccc1C	nt	nt	5µM	nt	nt
Cn1c(=O)c2c(nc(Br)n2CC(=O)C23CC4CC(CC(C4)C2)C3)n(C)c1=O	i	i	?	18µM	i
Cc1ccc(S(=O)(=O)CCC(=O)NCCC2=CCCCC2)cc1	i	nt	i	i	nt
COc1c(Cl)cc(Cl)cc1/C=C(\C#N)c1nc2ccccc2[nH]1	nt	nt	i	nt	nt
Cc1ccc(Nc2nc(N)nc(CSc3nncn3C)n2)cc1	i	27.9	i	?	63.7
COc1ccc2cc(Br)ccc2c1CC(=O)NC1CC(C)(C)NC(C)(C)C1	i	i	?	18µM	i
CN(C)c1ccc(CN(CC2CCCO2)C(=O)COc2ccccc2Cl)cc1 (stereo not given)	nt	nt	?	i	nt
CCOC(=O)CNc1c(-c2ccc(O)cc2)nc2ccc(Cl)cn12	i	23	i	i	i
C=CCN(c1ccc(C(=O)OC)cc1)S(=O)(=O)c1ccccc1	i	33.2	i	i	92.2
O=c1[nH]c(Cc2ccc(F)cc2)nc2scc(-c3ccc(F)cc3)c12	i	17	i	?	i
COc1ccc(C=C2C(=O)OC(C)(C)OC2=O)cc1OC	i	i	nt	nt	i
Cc1nc(SCC(=O)Nc2ccccc2F)[nH]c(=O)c1Cc1ccccc1	nt	nt	i	i	nt

Assay outcomes (PubChem)
